# Bioassay records (PubChem)
# rCAG RNA binder = binds r(CAG) RNA repeats; r(CAG) RNA repeat, TO-PRO-1 dye displacement fluorescence; inhibition, % at 3 µM; actives 1.3% (n = 370,000); AID 651821;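 active = inhibition above the plate cutoff, the mean of all test compounds on that plate plus 3 SD, cut at about 35% in these data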;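 note: 0% = DMSO alone and 100% = 100 µM mitoxantrone as full dye displacement; higher means more dye released from RNA so lower well fluorescence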
# AHR act = activators of human aryl hydrocarbon receptor; P35869; AHR-responsive luciferase reporter cells, luminescence; activation, % at 5 µM; actives 2.5% (n = 320,000); in the data active = activation above about 47%;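 note: 0% = vehicle wells and 100% = reference agonist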
# ADAM17 inh = inhibits human ADAM17 | P78536 | recombinant ADAM17, EDANS/DABCYL FRET peptide cleavage | inhibition, % at 6.95 µM | actives 0.83% (n = 370,000) | AID 720648;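 active = inhibition above the mean of compounds lying between control limits plus 3 SD, set per campaign, cut at about 8.5% in these data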;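 note: 0% = DMSO-only wells as the low control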
# KLK7 zymogen act = activators of human kallikrein-7 zymogen. purified proKLK7, EDANS-DABCYL substrate fluorescence; 100% is mature enzyme control, 0% vehicle. activation, % at 7 µM. actives 0.9% (n = 370,000). AID 652039;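 active = activation above the mean of all tested compounds plus 3 SD, computed per campaign excluding outliers beyond control limits, cut at about 13% in these data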
# GRIN3A LBD mod = modulates the human NR3A ligand-binding domain; NR3A LBD differential scanning fluorimetry, Tm shift; 0% = protein alone, 100% = glycine-bound protein; Tm shift relative to glycine control, % at 25 µM; actives 2.5% (n = 340,000); AID 1259313;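 active = melting temperature shift of at least 10% of the positive control shift, at one fixed dose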
# ADAM10 inh = ADAM10 inhibition, QFRET primary screen | recombinant ADAM10, EDANS/DABCYL FRET peptide cleavage, 3 h | actives 0.62% (n = 370,000) | O14672 | inhibition, % at 7 µM | AID 720582;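 active = inhibition above a per-campaign cutoff equal to the mean of compounds falling between control-based bounds plus 3 SD, cut at about 20% in these data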;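 note: 0% = DMSO wells while the 100% control is not disclosed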
# Target sequence (O14672 214-748 limits assumed): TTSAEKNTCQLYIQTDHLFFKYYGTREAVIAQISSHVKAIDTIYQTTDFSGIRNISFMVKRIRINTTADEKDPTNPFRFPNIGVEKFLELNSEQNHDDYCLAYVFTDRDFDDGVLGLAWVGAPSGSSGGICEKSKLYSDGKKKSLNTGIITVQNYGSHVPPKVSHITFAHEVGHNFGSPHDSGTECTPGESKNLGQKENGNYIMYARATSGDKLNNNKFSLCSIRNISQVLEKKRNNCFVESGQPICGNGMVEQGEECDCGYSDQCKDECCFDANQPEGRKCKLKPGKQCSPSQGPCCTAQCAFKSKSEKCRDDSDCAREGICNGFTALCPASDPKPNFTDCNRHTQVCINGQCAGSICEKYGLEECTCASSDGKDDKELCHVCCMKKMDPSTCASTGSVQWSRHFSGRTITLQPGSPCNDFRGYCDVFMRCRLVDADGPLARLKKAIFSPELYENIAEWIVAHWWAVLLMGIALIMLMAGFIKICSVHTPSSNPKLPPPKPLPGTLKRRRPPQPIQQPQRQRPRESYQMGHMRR
# AHR act cf = human AHR activation, confirmation; shares compounds with AHR act; human cells, AHR-responsive luciferase reporter, luminescence; activation, % at 9 µM; actives 87% (n = 2,300); in the data active = activation above about 49%;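 note: HepG2 hepatoma cells carrying a DRE-driven firefly luciferase reporter; 0% = vehicle wells and 100% = reference agonist wells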
# PXR act counter = activates human PXR in AHR activator counter-screen; shares compounds with AHR act; activation, % at 11.6 µM; actives 88% (n = 2,300); AID 434939; cell-based PXR reporter, luciferase luminescence; in the data active = activation above about 11%;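 note: human hepatoma DPX-2 cells expressing full-length human PXR; 0% = DMSO and 100% = reference agonist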
# Numbers without * were called inactive; i = inactive; . = not tested or not shown. Hits are enriched below; roughly 7% of the tested compounds scored in any of these assays.
SMILES,rCAG RNA binder,AHR act,ADAM17 inh,KLK7 zymogen act,GRIN3A LBD mod,ADAM10 inh,AHR act cf,PXR act counter
CC(C)c1ccc(S(=O)(=O)/N=C2\C=C(NS(=O)(=O)c3ccccc3)C(=O)c3ccccc32)cc1,68.1*,83.4*,3.1,-0.3,1.3,5.1,20.4,130.3*
Cc1nn(CC(=O)Nc2ccc(C(=O)N3CCCC3)cc2)c(=O)c2ccccc12,-3.8,86.4*,-3.2,0.2,0.0,-5.5,5.5,5.2
COc1cccc(NC(=S)NCCC(c2ccccc2)c2ccccc2)c1,-3.2,6.1,7.4,0.2,8.0,17.4,.,.
CC(O)(c1ccccc1)c1nc(-c2ccc(Cl)cc2)cs1 (stereo not given),0.1,.,-1.0,3.8,.,11.4,.,.
O=C(N/N=C/c1cccc([N+](=O)[O-])c1)c1cc(-c2ccccc2)nc2ccccc12,-1.6,3.5,-4.0,0.3,4.2,2.8,.,.
COC(=O)[C@]12C[C@H](CC(=O)N3CCC(c4ccccc4)CC3)C(=O)N(CCc3ccc(OC)c(OC)c3)C1=C[C@H](COCc1ccccc1)O[C@@H]2C,13.9,.,1.2,-0.2,.,7.5,.,.
O=C(c1ccco1)c1coc2c1cc(O)c1ccccc12,11.6,89.5*,-1.1,-0.7,1.2,-3.3,119.6*,18.2*
[C-]#[N+][C@]12C(=O)[C@H](C=C(Cl)[C@@]1(C)C=C)C(C)(C)[C@H]1C(=O)N(C)c3cccc2c31,1.6,.,0.3,0.1,.,2.2,.,.
Cn1cc(/C=N\NC(=O)c2cccs2)c2ccccc21,3.0,148.8*,-2.1,0.7,-2.2,-6.0,109.5*,21.1*
O=C1N/C(=N\c2ccccn2)SC1Cc1ccccc1Cl (stereo not given),1.7,79.6*,1.0,0.6,-1.2,-2.9,89.1*,33.9*
Cc1ccc(S(=O)(=O)Nc2ccc(O)c3ccccc23)c(C)c1,22.0,.,-13.7,-2.4,-3.1,-29.8,.,.
COCCn1c(SCC(=O)NCCc2ccccc2)nc2c([nH]c3ccccc32)c1=O,.,120.4*,.,.,0.3,.,71.6*,204.9*
Cc1cccc(-n2c(O)c(/C=N/NC(=O)c3ccccc3Cl)c3ccccc3c2=O)n1,14.0,7.3,-194.6,-2.0,-1.5,i,.,.
COc1ccc(Cn2cc(CN3[C@@H](Cc4ccccc4)COc4cc(Br)ccc4S3(=O)=O)nn2)cc1,7.2,.,-1.8,-0.3,.,-8.1,.,.
Cc1cc(C)c(C#N)c(OCC(=O)c2ccc(Br)cc2)n1,-2.3,101.3*,-2.2,-0.2,0.5,0.4,106.2*,19.8*
O=C1CCC2(CCC(c3ccccc3)CC2)N1CC[C@@H](O)c1ccccc1 (stereo not given in full),.,.,-6.6,.,.,-4.2,.,.
Brc1ccc(-c2noc(-c3ccccn3)n2)o1,-1.1,101.4*,-1.0,1.0,0.6,-0.2,71.2*,25.0*
O=C(Nc1nccs1)c1sc2cc(Cl)ccc2c1Cl,1.6,80.3*,-4.9,0.9,1.1,-7.2,110.0*,18.1*
CC1CN(CC(O)c2ccc(Br)cc2)CCO1 (stereo not given),0.5,.,-6.2,0.1,-1.3,-4.7,.,.
O=C(Nc1ccc(Cl)cc1)c1ccc(Br)cc1F,-2.8,96.9*,-3.6,0.3,-2.3,-5.6,130.5*,64.8*
Cc1ccnc(SCC(=O)c2ccc(Br)cc2)c1C#N,4.5,125.5*,-0.2,-0.2,-4.9,-4.2,125.1*,92.5*
O=C1c2ccccc2C(=O)N1c1ccc(Cl)cc1,.,87.8*,.,.,.,.,61.9*,13.2*
C/C(=N/Nc1nc(-c2ccc(Cl)cc2)cs1)c1cccs1,6.3,104.3*,-6.7,0.6,-0.2,0.2,132.4*,17.5*
COc1ccc2[nH]c3c(=O)n4c(nc3c2c1)SCC4,2.0,11.4,-224.8,5.2,-1.6,i,.,.
C#CCn1c(O)c(N=NC(=O)CNC(=O)/C=C/c2ccccc2)c2ccccc21,9.5,91.4*,-0.1,0.2,-0.5,19.1,106.9*,52.3*
SMILES,rCAG RNA binder,AHR act,ADAM17 inh,KLK7 zymogen act,GRIN3A LBD mod,ADAM10 inh,AHR act cf,PXR act counter
COc1ccc(CCNC(=O)CC2Oc3ccc(Cl)cc3NC2=O)cc1OC (stereo not given),2.8,97.8*,-1.1,-0.1,0.9,-4.8,3.3,45.8*
CCOc1ccc(Oc2c(Cl)cnn(Cc3cccc4ccccc34)c2=O)cc1,3.4,.,-6.4,0.0,.,-1.4,.,.
C=CCCC(=O)Nc1nc(C)c(-c2csc(Nc3cc(OC)ccc3OC)n2)s1,26.7,117.4*,6.3,-0.2,-1.8,10.7,69.1*,61.6*
Cc1ccccc1C(=O)Nc1scc(-c2ccc(Br)cc2)c1C(=O)O,9.1,-3.0,-2.0,0.4,-15.2,1.1,.,.
CCCC(=O)Nc1nc(C)c(-c2csc(Nc3ccccc3OC)n2)s1,21.8,79.3*,-3.1,-1.3,-5.6,-6.4,100.9*,33.9*
Cc1cc(C(=O)N/N=C/c2c(C)[nH]c3ccccc23)n[nH]1,3.6,16.9,-1.2,0.3,-11.6,13.2,.,.
CCN(CC)C(=O)CC[C@@H]1CC[C@]2(CCCN(C(=O)c3cccnc3)C2)O1,-0.6,.,0.7,0.5,.,1.0,.,.
Clc1cccc(/C=N\Nc2nccs2)c1,9.1,116.6*,7.5,-1.0,-14.7,6.2,121.6*,37.4*
CC(C)C(=O)Nc1nnc(NC(=S)Nc2ccccc2)s1,29.7,103.6*,4.2,0.0,1.2,9.9,61.2*,20.9*
COCCCNC(=O)CC1C[C@H](C(=O)N2CCOCC2)[C@@]2(C)c3[nH]c4ccccc4c3CCN2C1=O (stereo not given in full),-1.1,-0.3,-0.6,-0.6,1.0,-0.9,.,.
COc1cccc(C(=O)Nc2ccc(C(=O)c3ccccc3)cc2)c1,-0.1,-0.5,-0.4,-0.4,-6.1,7.6,.,.
CCOC(=O)c1c(C)[nH]c(C)c1C(=O)CSc1nc2ccccc2n1CCC#N,-3.0,99.3*,-4.2,-0.4,4.8,-0.4,4.7,78.6*
CN(C)c1ccc2c3c(ccc(N(C)C)c13)C(=O)OC2,-2.5,1.1,0.8,0.7,-0.1,-4.5,.,.
Cc1ccc(NC2=C(NC(=O)c3ccccc3)C(=O)c3ccccc3C2=O)cc1Cl,2.3,104.3*,1.6,0.7,20.2*,3.8,106.3*,92.9*
CC(=O)N1CC(C(=O)Nc2ccc3c(c2)OCO3)Oc2ccccc21 (stereo not given),11.2,101.8*,-2.2,-0.1,-2.4,-9.7,121.0*,34.4*
COc1cccc(NC(=O)c2ccc3c(c2)OCO3)c1,0.8,134.1*,-1.2,0.2,6.6,-1.8,35.4,26.1*
CCn1c(=O)cc(N2CCN(c3cccc(C(F)(F)F)c3)CC2)[nH]c1=O,.,.,-1.7,.,.,0.2,.,.
COc1ccc(Cl)cc1NC(=O)C/C(C)=N/NC(=O)CCc1ccccc1,19.1,15.8,-1.4,0.3,1.0,2.9,.,.
Cc1cc(C(=O)Nc2ccc(S(=O)(=O)Nc3onc(C)c3C)cc2)cs1,10.4,-2.1,0.5,0.5,-0.1,-4.4,.,.
OCCOCCn1c(CCNc2nc(-c3ccc(F)cc3)cs2)nc2cc(C(F)(F)F)ccc21,-1.9,91.1*,-2.0,0.1,-5.0,7.5,49.7*,27.4*
